From PubChem BioAssay (Tox21)
Activity calls are given as the source filed them. Entries that show only a call come without a potency. Calls follow the shape of the dose curve; as a rule, active = well fitted curve in the direction sought with a large enough effect in the repeat runs; inconclusive = weak or mixed curves; inactive = flat fitted curve, though single readings scatter.

assay: qHTS assay to test for compound auto fluorescence at 590 nm (red) in HEK293 cell free culture (AID 720683); conditions: cell-free medium autofluorescence, Ex540/Em590 red; series mostly up to 91.3 µM
Source text: U.S. Tox21 Program National Center for Advancing Translational Sciences [NCATS] NIH Chemical Genomics Center [NCGC] U.S. Environmental Protection Agency [EPA] National Institutes of Environmental Health Sciences [NIEHS] National Toxicology Program [NTP] U.S. Food and Drug Administration [FDA] Tox21 Assay Overview: Compound auto fluorescence often interferes with screening of the compound library against various biological targets and signaling pathways. Some of these compounds may have fluorophoric properties. Such properties may interfere with the assay outputs resulting in false positives and/or negatives. To decrease such complications and ensure the compound activities are relevant in terms of biological response, the Tox21 10K compound library was screened for auto fluorescence. From the fluorophores used as reporter signals in our screening assays, the auto fluorescence equivalencies of compounds against three fluorophores have been evaluated: Triamterene, Fluorescein and Rose Bengal sodium for blue, green and red fluorescence, respectively. The fluorescence intensities were measured using Excitation/Emission wavelengths at 405/460nm, 485/535nm and 540/590nm for blue, green and red labels, respectively. This assay includes the red fluorescence data.
Tox21 Assay Protocol Summary: 5 uL of culture medium (DMEM containing 10% FBS) per well was dispensed into black wall/clear bottom 1536-well plates using a Multidrop Combi Dispenser (ThermoFisher Scientific, Waltham, MA). After 23 nL compound or DMSO vehicle was transferred into assay plate by a pintool work station (Kalypsys, San Diego, CA), fluorescence intensities in the assay plates were measured by an Envision (PerkinElmer, Shelton, CT) plate reader using three labels for measuring blue, green and red fluorescence at […] 460, 535 and 590nm respectively.

SMILES	Potency
Nc1cc([N+](=O)[O-])ccc1C(=O)O	inactive
CC(C)(Oc1ccc(Cl)cc1)C(=O)O	inactive
CNC[C@H](O)c1ccc(O)c(O)c1	inactive
COCCOCCOCCO	inactive
C=CCOC(=O)C(=C)C	inactive
Cc1ccc(C(C)(C)C)cc1	inactive
CC(=O)Oc1c(C)c(C)c2c(c1C)CC[C@@](C)(CCC[C@H](C)CCC[C@H](C)CCCC(C)C)O2	inactive
C[C@]12C=CC(=O)C=C1CC[C@H]1[C@@H]3C[C@@H](O)[C@](O)(C(=O)CO)[C@@]3(C)C[C@H](O)[C@@]12F	inactive
COc1ccc2nc(N)sc2c1	inactive
C[N+](C)(C)CCO	inactive
CC(C)(C)c1cccc(C(C)(C)C)c1O	inactive
Nc1cc(Cl)c(N)c(Cl)c1	inactive
ClC/C=C/CCl	inactive
CC(=O)O[C@]1(C(C)=O)CC[C@H]2[C@@H]3C=C(C)C4=CC(=O)CC[C@]4(C)[C@H]3CC[C@@]21C	inactive
CCCCCCCCCCC(CO)CCCCCCCC (stereo not given)	inactive
COc1ccc(C(=O)c2ccccc2O)c(O)c1	inactive
C=CCCCCCCCCCC	inactive
CN1CCOCC1	inactive
CN(C)C	inactive
CCO[Si](CCCNC(N)=O)(OCC)OCC	inactive

SMILES	Potency
O=C(O)CCCCCCCCCCCC(=O)O	inactive
CCOC(=O)C(C)Oc1ccc(Oc2cnc3cc(Cl)ccc3n2)cc1 (stereo not given)	inactive
CC1=CC(C)(C)Nc2ccccc21	inactive
c1ccc2ncccc2c1	inactive
Cc1cccc(Nc2ccccc2C(=O)O)c1C	inactive
C=C[C@H]1CN2CC[C@H]1C[C@@H]2[C@@H](O)c1ccnc2ccc(OC)cc12	inactive
Cc1ccc([N+](=O)[O-])c(C)c1	inactive
Cc1ccc(N)c([N+](=O)[O-])c1	inactive
COc1cc([C@H]2Oc3cc([C@H]4Oc5cc(O)cc(O)c5C(=O)[C@@H]4O)ccc3O[C@@H]2CO)ccc1O	inactive
Cc1ccc(S(=O)(=O)O)cc1C	inactive
COC(=O)C(C)Oc1ccc(Oc2ncc(C(F)(F)F)cc2Cl)cc1 (stereo not given)	inactive
CC(=O)Nc1ccc2c(c1)Cc1cc(NC(C)=O)ccc1-2	inactive
NCCN	inactive
C=C1C[C@H]2[C@@H]3C=C(C)C4=CC(=O)CC[C@]4(C)[C@H]3CC[C@]2(C)[C@@]1(OC(C)=O)C(C)=O	inactive
O=C(O)CCCC(=O)O	inactive
O=C(O)COCCN1CCN(C(c2ccccc2)c2ccc(Cl)cc2)CC1 (stereo not given)	inactive
CC1(C)C(C=C(Cl)Cl)C1C(=O)OCc1cccc(Oc2ccccc2)c1 (stereo not given)	inactive
Nc1ccc(N)c(Cl)c1	inactive
CCC/C=C/C=O	inactive
CC/C(=C(/CC)c1ccc(O)cc1)c1ccc(O)cc1	inactive
